{
  "source": "paper PMC8384837",
  "about": "“Expanding the binding specificity for RNA recognition by a PUF domain”",
  "assay_in_all_cases": "yeast three-hybrid, YBZ-1, SC-Leu-His + 0.5 mM 3-AT, 4 days",
  "conditions_in_all_cases": "tags: N-Gal4 AD-HA kept; label: inside an RPR1-promoter hybrid RNA with tandem MS2 sites; ssRNA",
  "key": {"[1]": {"target": "PUM1 PUF domain R8-SRR (Homo sapiens, UniProt Q14671 828-1176, N1122S;Y1123R;Q1126R)", "procedure,_shortened": "(§1)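 The interaction score is the log change in variant frequency from input to selection. Scores were computed in log2 with a pseudocount of 1 for absent variants, using Illumina sequencing of PCR-amplified repeat regions. The input came from four days on SC-Leu and the selection from four days on SC-Leu-His + 0.5 mM 3-AT. The cells were strain YBZ-1 (LexA–MS2 coat fusion, HIS3 reporter) co-expressing Pumilio-1 PUF domain libraries and matching RNA elements from a centromeric plasmid.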"}, "[2]": {"target": "PUM1 PUF domain R8-SFK (Homo sapiens, UniProt Q14671 828-1176, N1122S;Y1123F;Q1126K)", "procedure,_shortened": "as §1"}, "[3]": {"target": "PUM1 PUF domain R5-SGR (Homo sapiens, UniProt Q14671 828-1176, C1007S;R1008G;Q1011R)", "procedure,_shortened": "as §1"}, "[4]": {"target": "PUM1 PUF domain R5-FRS (Homo sapiens, UniProt Q14671 828-1176, C1007F;Q1011S)", "procedure,_shortened": "as §1"}, "[5]": {"target": "PUM1 PUF domain R7-NPR (Homo sapiens, UniProt Q14671 828-1176, S1079N;N1080P;E1083R)", "procedure,_shortened": "as §1"}, "[6]": {"target": "T1, PUM1 PUF domain R6-SRR (Homo sapiens, UniProt Q14671 828-1176, N1043S;Y1044R;Q1047R)", "T1 sequence": "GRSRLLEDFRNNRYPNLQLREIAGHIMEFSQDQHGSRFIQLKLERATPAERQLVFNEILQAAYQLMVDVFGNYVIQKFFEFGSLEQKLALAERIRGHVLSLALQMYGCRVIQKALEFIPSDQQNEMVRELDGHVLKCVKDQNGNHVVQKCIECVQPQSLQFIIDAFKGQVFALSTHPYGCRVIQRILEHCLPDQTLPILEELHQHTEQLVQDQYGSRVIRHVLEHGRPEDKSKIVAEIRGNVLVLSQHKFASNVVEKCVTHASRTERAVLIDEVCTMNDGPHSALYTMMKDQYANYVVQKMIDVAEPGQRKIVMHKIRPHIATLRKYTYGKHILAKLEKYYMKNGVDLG", "procedure,_shortened": "as §1"}, "[7]": {"target": "T2, PUM1 PUF domain R6-LFV (Homo sapiens, UniProt Q14671 828-1176, N1043L;Y1044F;Q1047V)", "T2 sequence": "T1 sequence with S216L, R217F, R220V", "procedure,_shortened": "as §1"}, "[8]": {"target": "T3, PUM1 PUF domain R6-AYG (Homo sapiens, UniProt Q14671 828-1176, N1043A;Q1047G)", "T3 sequence": "T1 sequence with S216A, R217Y, R220G", "procedure,_shortened": "as §1"}, "[9]": {"target": "PUM1 PUF domain R7-TTG (Homo sapiens, UniProt Q14671 828-1176, S1079T;N1080T;E1083G)", "procedure,_shortened": "as §1"}, "[10]": {"target": "PUM1 PUF domain R5-WRD (Homo sapiens, UniProt Q14671 828-1176, C1007W;Q1011D)", "procedure,_shortened": "as §1"}},
  "note": "Positions count from the first letter of the chain named.",
  "data": [
    {"sequence": "GGCUAGAACUAGUGGAUCCCCCGGCGCCCGGCGGCUCGAGCCCGGGUAAGCGUAAAUAGUCUGCAUGCCGCCGGGCGCCAUGCCUGCAGGUCGACUCUAGAAAACAUG", "values": [
      {"measurement": "binding signal", "setting": "[1]", "value": "2.8 log2 enrichment (interaction score)"},
      {"measurement": "binding signal", "setting": "[2]", "value": "5.53 log2 enrichment (interaction score)"}
    ]},
    {"sequence": "GGCUAGAACUAGUGGAUCCCCCGGCGCCCGGCGGCUCGAGCCCGGGUAAGUGUCAAUAGUCUGCAUGCCGCCGGGCGCCAUGCCUGCAGGUCGACUCUAGAAAACAUG", "values": [
      {"measurement": "binding signal", "setting": "[3]", "value": "6.98 log2 enrichment (interaction score)"},
      {"measurement": "binding signal", "setting": "[4]", "value": "2.38 log2 enrichment (interaction score)"}
    ]},
    {"sequence": "GGCUAGAACUAGUGGAUCCCCCGGCGCCCGGCGGCUCGAGCCCGGGUAAGUCUAAAUAGUCUGCAUGCCGCCGGGCGCCAUGCCUGCAGGUCGACUCUAGAAAACAUG", "values": [
      {"measurement": "binding signal", "setting": "[5]", "value": "0.79 log2 enrichment (interaction score)"}
    ]},
    {"sequence": "GGCUAGAACUAGUGGAUCCCCCGGCGCCCGGCGGCUCGAGCCCGGGUAAGUGCAAAUAGUCUGCAUGCCGCCGGGCGCCAUGCCUGCAGGUCGACUCUAGAAAACAUG", "values": [
      {"measurement": "binding signal", "setting": "[6]", "value": "3.26 log2 enrichment (interaction score)"}
    ]},
    {"sequence": "GGCUAGAACUAGUGGAUCCCCCGGCGCCCGGCGGCUCGAGCCCGGGUAAGUGAAAAUAGUCUGCAUGCCGCCGGGCGCCAUGCCUGCAGGUCGACUCUAGAAAACAUG", "values": [
      {"measurement": "binding signal", "setting": "[7]", "value": "5.6 log2 enrichment (interaction score)"},
      {"measurement": "binding signal", "setting": "[8]", "value": "2.71 log2 enrichment (interaction score)"}
    ]},
    {"sequence": "GGCUAGAACUAGUGGAUCCCCCGGCGCCCGGCGGCUCGAGCCCGGGUAAGGGUAAAUAGUCUGCAUGCCGCCGGGCGCCAUGCCUGCAGGUCGACUCUAGAAAACAUG", "values": [
      {"measurement": "binding signal", "setting": "[2]", "value": "2.09 log2 enrichment (interaction score)"}
    ]},
    {"sequence": "GGCUAGAACUAGUGGAUCCCCCGGCGCCCGGCGGCUCGAGCCCGGGUAAGUGUAAAUAGUCUGCAUGCCGCCGGGCGCCAUGCCUGCAGGUCGACUCUAGAAAACAUG", "values": [
      {"measurement": "binding signal", "setting": "[3]", "value": "1.55 log2 enrichment (interaction score)"},
      {"measurement": "binding signal", "setting": "[1]", "value": "1.78 log2 enrichment (interaction score)"},
      {"measurement": "binding signal", "setting": "[6]", "value": "3.04 log2 enrichment (interaction score)"},
      {"measurement": "binding signal", "setting": "[4]", "value": "0.74 log2 enrichment (interaction score)"},
      {"measurement": "binding signal", "setting": "[8]", "value": "1.05 log2 enrichment (interaction score)"},
      {"measurement": "binding signal", "setting": "[2]", "value": "5.06 log2 enrichment (interaction score)"}
    ]},
    {"sequence": "GGCUAGAACUAGUGGAUCCCCCGGCGCCCGGCGGCUCGAGCCCGGGUAAGUUUAAAUAGUCUGCAUGCCGCCGGGCGCCAUGCCUGCAGGUCGACUCUAGAAAACAUG", "values": [
      {"measurement": "binding signal", "setting": "[5]", "value": "5.02 log2 enrichment (interaction score)"},
      {"measurement": "binding signal", "setting": "[9]", "value": "3.76 log2 enrichment (interaction score)"}
    ]},
    {"sequence": "GGCUAGAACUAGUGGAUCCCCCGGCGCCCGGCGGCUCGAGCCCGGGUAAGUGUUAAUAGUCUGCAUGCCGCCGGGCGCCAUGCCUGCAGGUCGACUCUAGAAAACAUG", "values": [
      {"measurement": "binding signal", "setting": "[3]", "value": "0.78 log2 enrichment (interaction score)"},
      {"measurement": "binding signal", "setting": "[4]", "value": "3.13 log2 enrichment (interaction score)"},
      {"measurement": "binding signal", "setting": "[10]", "value": "2.27 log2 enrichment (interaction score)"}
    ]}
  ]
}
